What all share (assay): DAPPL (digital affinity profiling via proximity ligation, sequencing); 10 mM Tris-HCl pH 7.5, 50 mM NaCl, 1 mM DTT, 4% glycerol, room temperature, 30 min; GST-TFs on glutathione beads, 16-mer random dsDNA library, 0.1% formaldehyde crosslink after washing; high values mean tight binding
One assay has as its target T1, FLI1 (Homo sapiens, UniProt Q01543 1-452).
T1 sequence: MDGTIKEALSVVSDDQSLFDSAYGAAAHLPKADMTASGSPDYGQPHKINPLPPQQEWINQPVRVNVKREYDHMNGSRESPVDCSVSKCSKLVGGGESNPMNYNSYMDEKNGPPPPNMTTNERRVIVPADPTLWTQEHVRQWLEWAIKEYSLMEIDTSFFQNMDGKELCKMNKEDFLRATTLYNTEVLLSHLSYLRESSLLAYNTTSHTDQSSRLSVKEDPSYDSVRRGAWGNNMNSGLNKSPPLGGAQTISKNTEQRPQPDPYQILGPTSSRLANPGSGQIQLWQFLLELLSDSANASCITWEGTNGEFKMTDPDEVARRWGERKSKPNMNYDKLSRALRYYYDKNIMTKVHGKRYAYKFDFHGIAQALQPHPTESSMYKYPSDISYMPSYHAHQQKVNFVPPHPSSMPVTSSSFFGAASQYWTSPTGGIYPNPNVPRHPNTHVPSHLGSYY
The conditions noted are these: protein: recombinant; tags: N-terminal GST; dsDNA, one strand shown. In short, it runs like this: (§1)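 After expression in yeast as GST fusions, human transcription factors were bound to glutathione beads, DNA-barcoded and mixed with a tag-only sample. The pools were incubated with 200 nmole of a 16-mer random double-stranded DNA library in Tris/NaCl/DTT/glycerol buffer (30 min, room temperature), washed and crosslinked with 0.1% formaldehyde. Proximity ligation with BsaI/T4 ligase ran for 1 h at 37 °C, before PCR amplification and sequencing on an Illumina NextSeq500. Binding signal is a hexamer's read frequency for a factor divided by its frequency for the tag-only sample.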

For a further assay, the target named is T2, ELK1 (Homo sapiens, UniProt P19419 1-428).
T2 sequence: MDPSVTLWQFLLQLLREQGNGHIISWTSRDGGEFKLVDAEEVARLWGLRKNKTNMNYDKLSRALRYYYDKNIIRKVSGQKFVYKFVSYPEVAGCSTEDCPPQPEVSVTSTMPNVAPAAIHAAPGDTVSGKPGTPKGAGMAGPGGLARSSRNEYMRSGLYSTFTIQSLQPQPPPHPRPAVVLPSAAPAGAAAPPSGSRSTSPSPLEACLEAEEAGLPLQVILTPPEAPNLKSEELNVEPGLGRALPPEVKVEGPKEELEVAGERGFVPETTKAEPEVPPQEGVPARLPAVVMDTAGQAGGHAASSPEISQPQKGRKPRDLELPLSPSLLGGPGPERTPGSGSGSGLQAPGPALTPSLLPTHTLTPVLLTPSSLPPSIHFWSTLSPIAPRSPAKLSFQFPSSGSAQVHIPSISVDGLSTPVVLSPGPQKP
The note with it: protein: recombinant; tags: N-terminal GST; dsDNA, one strand shown. In short, it runs like this:
as §1

For the next assay, the target named is T3, GABPA (Homo sapiens, UniProt Q06546 1-454).
T3 sequence: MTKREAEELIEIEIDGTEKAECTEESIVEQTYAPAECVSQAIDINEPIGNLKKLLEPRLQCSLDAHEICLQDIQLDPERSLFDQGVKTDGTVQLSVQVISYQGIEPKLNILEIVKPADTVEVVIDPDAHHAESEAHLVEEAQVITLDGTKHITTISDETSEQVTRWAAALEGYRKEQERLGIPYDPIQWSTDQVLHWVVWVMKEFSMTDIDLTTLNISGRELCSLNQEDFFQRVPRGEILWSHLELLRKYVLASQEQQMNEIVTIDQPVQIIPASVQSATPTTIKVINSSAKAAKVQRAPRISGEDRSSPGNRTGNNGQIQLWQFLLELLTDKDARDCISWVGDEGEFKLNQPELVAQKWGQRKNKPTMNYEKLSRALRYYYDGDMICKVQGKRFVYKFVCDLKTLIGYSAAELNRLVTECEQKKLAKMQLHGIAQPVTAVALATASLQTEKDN
The note with it: protein: recombinant; tags: N-terminal GST; dsDNA, one strand shown. In short, it runs like this:
as §1

The target in the next assay is T4, ERG (Homo sapiens, UniProt P11308 1-479).
T4 sequence: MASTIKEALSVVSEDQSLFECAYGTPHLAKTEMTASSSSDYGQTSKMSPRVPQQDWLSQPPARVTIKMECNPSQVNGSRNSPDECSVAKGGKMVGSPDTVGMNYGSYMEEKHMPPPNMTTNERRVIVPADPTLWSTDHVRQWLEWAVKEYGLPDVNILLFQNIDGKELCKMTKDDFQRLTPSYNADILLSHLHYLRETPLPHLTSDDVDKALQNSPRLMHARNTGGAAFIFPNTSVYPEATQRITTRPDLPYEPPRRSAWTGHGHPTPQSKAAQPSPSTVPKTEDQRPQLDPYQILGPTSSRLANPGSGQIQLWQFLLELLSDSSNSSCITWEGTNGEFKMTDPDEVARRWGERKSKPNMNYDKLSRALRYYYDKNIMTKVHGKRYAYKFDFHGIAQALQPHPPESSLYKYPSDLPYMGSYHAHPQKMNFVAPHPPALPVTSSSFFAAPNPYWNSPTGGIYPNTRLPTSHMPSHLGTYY
The note with it: protein: recombinant; tags: N-terminal GST; dsDNA, one strand shown. In short, it runs like this:
as §1

In another assay the target is ELF1 (Homo sapiens, UniProt P32519 1-619). The conditions noted are these: protein: recombinant; tags: N-terminal GST; dsDNA, one strand shown. The essentials: as §1
ELF1, sequence (P32519 whole entry): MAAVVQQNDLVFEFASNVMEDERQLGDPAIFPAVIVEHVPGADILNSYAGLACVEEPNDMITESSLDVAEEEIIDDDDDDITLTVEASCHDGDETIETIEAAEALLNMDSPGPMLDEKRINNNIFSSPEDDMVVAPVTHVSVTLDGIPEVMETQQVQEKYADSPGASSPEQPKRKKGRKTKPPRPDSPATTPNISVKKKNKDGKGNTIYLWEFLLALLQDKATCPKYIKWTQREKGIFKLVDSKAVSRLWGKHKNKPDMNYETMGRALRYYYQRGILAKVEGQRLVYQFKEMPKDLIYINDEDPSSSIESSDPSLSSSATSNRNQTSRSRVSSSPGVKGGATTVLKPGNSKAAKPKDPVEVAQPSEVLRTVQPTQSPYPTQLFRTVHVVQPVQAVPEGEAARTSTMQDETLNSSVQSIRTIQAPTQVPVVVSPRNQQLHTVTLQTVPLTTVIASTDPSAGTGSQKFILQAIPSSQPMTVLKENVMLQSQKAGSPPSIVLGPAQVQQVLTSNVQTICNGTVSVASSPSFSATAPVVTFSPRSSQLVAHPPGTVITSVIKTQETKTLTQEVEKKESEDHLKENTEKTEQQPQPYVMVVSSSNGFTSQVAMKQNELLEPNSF
Another assay deals with T5, EHF (Homo sapiens, UniProt Q9NZC4 1-300).
T5 sequence: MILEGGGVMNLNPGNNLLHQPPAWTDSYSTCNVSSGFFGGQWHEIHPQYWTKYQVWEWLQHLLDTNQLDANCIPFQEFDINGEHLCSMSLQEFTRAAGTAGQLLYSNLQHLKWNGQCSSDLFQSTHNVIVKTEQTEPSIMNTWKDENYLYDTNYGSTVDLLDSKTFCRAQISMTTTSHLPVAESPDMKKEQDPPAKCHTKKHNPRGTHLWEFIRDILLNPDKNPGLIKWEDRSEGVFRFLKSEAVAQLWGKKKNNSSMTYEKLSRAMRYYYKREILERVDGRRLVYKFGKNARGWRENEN
The note with it: protein: recombinant; tags: N-terminal GST; dsDNA, one strand shown. In short, it runs like this:
as §1

The target in another assay is SPI1 (Homo sapiens, UniProt P17947 1-270). The note with it: protein: recombinant; tags: N-terminal GST; dsDNA, one strand shown. In short, it runs like this:
as §1

The next assay deals with SPIB (Homo sapiens, UniProt Q01892 1-262). The conditions noted are these: protein: recombinant; tags: N-terminal GST; dsDNA, one strand shown. The essentials:
as §1

A further assay concerns the target T6, ELK3 (Homo sapiens, UniProt P41970 1-407).
T6 sequence: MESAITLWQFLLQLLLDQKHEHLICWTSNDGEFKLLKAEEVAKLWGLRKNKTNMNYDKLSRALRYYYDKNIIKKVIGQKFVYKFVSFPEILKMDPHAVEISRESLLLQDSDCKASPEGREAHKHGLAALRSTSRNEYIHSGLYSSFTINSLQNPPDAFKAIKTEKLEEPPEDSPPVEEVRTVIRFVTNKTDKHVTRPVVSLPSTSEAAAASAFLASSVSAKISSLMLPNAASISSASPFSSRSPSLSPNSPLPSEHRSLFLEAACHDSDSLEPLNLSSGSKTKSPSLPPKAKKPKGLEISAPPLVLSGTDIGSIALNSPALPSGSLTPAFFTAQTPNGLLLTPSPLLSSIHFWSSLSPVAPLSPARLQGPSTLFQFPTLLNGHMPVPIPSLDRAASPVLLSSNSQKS
The note with it: protein: recombinant; tags: N-terminal GST; dsDNA, one strand shown. In short, it runs like this:
as §1

For a further assay, the target named is T7, FEV (Homo sapiens, UniProt Q99581 1-238).
T7 sequence: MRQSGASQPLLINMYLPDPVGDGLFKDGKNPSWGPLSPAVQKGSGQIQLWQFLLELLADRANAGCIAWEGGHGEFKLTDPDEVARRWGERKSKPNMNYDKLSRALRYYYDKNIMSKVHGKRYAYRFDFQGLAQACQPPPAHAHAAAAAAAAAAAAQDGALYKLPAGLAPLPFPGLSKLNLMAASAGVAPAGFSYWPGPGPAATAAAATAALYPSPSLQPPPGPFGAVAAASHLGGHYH
The conditions noted are these: protein: recombinant; tags: N-terminal GST; dsDNA, one strand shown. The essentials:
as §1

A further assay deals with ETV5 (Homo sapiens, UniProt P41161 1-510). The conditions noted are these: protein: recombinant; tags: N-terminal GST; dsDNA, one strand shown. The essentials:
as §1

The target in the next assay is HSF1 (Homo sapiens, UniProt Q00613 1-529). The conditions noted are these: protein: recombinant; tags: N-terminal GST; chain copies: 3; dsDNA, one strand shown. In short, it runs like this:
as §1

The target of another assay is T8, SPIC (Homo sapiens, UniProt Q8N5J4 1-248).
T8 sequence: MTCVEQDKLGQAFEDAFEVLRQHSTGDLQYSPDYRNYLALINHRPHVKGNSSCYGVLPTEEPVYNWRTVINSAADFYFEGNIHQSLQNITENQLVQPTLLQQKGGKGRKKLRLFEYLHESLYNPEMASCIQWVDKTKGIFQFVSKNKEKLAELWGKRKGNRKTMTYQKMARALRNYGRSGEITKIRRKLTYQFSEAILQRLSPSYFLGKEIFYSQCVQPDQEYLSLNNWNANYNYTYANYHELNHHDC
The conditions noted are these: protein: recombinant; tags: N-terminal GST; dsDNA, one strand shown. The essentials:
as §1

In another assay the target is ELF4 (Homo sapiens, UniProt Q99607 1-663). The conditions noted are these: protein: recombinant; tags: N-terminal GST; dsDNA, one strand shown. In short, it runs like this:
as §1

The target of a further assay is T9, ELK4 (Homo sapiens, UniProt P28324-2 1-405).
T9 sequence: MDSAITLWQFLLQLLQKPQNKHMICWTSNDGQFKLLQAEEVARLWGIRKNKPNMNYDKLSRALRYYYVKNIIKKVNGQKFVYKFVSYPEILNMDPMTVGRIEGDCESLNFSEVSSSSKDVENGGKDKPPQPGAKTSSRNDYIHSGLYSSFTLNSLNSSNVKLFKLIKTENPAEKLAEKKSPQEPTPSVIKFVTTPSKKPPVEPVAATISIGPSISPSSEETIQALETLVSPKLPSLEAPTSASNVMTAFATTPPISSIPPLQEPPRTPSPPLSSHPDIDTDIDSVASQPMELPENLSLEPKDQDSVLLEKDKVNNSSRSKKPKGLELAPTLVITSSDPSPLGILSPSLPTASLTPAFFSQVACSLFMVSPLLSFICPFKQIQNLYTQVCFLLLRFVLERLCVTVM
The note with it: protein: recombinant; tags: N-terminal GST; dsDNA, one strand shown. In short, it runs like this: as §1

The target of another assay is T10, ETV2 (Homo sapiens, UniProt O00321 1-342).
T10 sequence: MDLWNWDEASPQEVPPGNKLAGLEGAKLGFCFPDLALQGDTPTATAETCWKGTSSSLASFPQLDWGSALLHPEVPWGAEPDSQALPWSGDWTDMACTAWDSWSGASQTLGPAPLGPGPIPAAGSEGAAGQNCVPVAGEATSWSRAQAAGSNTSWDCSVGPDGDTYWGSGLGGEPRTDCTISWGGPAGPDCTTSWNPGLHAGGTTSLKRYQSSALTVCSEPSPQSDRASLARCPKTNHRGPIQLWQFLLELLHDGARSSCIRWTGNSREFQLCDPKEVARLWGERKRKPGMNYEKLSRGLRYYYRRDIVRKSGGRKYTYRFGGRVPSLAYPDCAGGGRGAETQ
The note with it: protein: recombinant; tags: N-terminal GST; dsDNA, one strand shown. In short, it runs like this:
as §1

Another assay deals with T11, ELF3 (Homo sapiens, UniProt P78545 1-371).
T11 sequence: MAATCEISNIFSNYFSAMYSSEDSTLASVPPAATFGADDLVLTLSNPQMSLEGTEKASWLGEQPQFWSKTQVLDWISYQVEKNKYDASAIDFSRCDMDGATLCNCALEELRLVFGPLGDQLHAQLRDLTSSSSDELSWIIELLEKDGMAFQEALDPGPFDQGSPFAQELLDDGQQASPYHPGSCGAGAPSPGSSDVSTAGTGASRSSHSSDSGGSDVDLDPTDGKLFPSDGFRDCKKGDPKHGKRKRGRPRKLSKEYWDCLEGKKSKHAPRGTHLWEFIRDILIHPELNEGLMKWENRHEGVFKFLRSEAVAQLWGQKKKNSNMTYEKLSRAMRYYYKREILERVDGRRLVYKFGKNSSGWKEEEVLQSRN
The note with it: protein: recombinant; tags: N-terminal GST; dsDNA, one strand shown. In short, it runs like this:
as §1

The target of the next assay is CRX (Homo sapiens, UniProt O43186 1-299). The conditions noted are these: protein: recombinant; tags: N-terminal GST; dsDNA, one strand shown. In short, it runs like this:
as §1

In the next assay the target is ETV1 (Homo sapiens, UniProt P50549 1-477). The conditions noted are these: protein: recombinant; tags: N-terminal GST; dsDNA, one strand shown. The essentials:
as §1

This passage reports binding signal results from publication PMC7862700, “An all-to-all approach to the identification of sequence-specific readers for epigenetic DNA modifications on cytosine”.

ETV1, sequence (P50549 whole entry): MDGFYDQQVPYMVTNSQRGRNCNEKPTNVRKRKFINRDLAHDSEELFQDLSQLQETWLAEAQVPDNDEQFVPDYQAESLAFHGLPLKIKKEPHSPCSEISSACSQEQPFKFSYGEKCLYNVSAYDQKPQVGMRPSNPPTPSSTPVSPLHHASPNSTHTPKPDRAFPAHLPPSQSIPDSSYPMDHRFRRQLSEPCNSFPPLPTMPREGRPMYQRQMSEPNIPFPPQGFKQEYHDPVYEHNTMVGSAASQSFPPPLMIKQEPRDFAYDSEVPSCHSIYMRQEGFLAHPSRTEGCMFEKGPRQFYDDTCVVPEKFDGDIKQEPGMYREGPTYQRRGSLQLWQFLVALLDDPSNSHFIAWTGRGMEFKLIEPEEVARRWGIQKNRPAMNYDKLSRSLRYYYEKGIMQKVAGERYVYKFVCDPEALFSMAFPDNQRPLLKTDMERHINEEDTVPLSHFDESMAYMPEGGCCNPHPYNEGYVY
ELF4, sequence (Q99607 whole entry): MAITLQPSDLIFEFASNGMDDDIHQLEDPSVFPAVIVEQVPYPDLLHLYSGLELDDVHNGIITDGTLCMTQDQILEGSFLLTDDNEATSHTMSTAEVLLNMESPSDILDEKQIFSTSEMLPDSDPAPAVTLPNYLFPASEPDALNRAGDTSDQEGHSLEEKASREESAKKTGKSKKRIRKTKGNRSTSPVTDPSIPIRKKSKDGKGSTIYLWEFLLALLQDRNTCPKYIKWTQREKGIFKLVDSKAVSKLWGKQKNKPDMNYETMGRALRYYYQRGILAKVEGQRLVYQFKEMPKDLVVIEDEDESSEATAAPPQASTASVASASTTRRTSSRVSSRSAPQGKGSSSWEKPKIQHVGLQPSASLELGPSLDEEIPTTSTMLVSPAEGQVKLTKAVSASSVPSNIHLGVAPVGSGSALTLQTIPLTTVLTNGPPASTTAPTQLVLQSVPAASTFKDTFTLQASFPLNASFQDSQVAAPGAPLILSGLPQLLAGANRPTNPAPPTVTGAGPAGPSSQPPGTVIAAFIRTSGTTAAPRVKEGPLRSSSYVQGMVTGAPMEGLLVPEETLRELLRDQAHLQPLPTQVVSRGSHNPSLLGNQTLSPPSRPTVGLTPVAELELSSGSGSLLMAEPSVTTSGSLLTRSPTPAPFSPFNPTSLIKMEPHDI
SPIB, sequence (Q01892 whole entry): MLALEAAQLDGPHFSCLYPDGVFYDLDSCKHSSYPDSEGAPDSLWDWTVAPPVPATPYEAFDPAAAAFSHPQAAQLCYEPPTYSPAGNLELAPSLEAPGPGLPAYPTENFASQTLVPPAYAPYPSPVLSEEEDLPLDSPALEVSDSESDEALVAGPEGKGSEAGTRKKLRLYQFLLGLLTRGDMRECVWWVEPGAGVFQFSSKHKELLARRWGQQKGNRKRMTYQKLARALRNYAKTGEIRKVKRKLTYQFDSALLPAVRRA
CRX, sequence (O43186 whole entry): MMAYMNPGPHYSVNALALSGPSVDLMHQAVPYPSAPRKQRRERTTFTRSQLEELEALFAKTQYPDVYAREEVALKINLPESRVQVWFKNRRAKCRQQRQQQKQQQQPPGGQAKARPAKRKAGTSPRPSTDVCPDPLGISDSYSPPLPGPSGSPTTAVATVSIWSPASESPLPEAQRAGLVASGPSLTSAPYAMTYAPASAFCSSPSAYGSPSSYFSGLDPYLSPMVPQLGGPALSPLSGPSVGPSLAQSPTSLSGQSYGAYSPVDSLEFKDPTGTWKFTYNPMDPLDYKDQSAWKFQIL
HSF1, sequence (Q00613 whole entry): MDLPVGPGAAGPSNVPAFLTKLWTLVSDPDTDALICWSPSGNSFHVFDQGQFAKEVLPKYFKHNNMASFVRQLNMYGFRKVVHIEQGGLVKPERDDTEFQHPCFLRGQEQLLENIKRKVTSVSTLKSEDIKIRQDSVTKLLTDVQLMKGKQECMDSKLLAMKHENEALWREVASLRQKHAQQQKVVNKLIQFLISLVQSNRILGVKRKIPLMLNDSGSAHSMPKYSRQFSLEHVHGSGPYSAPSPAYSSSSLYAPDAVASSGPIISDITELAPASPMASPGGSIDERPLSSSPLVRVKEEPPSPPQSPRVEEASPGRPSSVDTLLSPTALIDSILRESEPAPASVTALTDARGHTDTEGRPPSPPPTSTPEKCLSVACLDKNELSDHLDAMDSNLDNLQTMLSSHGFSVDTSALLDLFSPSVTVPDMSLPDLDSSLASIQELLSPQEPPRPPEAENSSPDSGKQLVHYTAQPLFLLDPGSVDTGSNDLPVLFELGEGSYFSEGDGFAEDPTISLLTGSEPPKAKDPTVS
ETV5, sequence (P41161 whole entry): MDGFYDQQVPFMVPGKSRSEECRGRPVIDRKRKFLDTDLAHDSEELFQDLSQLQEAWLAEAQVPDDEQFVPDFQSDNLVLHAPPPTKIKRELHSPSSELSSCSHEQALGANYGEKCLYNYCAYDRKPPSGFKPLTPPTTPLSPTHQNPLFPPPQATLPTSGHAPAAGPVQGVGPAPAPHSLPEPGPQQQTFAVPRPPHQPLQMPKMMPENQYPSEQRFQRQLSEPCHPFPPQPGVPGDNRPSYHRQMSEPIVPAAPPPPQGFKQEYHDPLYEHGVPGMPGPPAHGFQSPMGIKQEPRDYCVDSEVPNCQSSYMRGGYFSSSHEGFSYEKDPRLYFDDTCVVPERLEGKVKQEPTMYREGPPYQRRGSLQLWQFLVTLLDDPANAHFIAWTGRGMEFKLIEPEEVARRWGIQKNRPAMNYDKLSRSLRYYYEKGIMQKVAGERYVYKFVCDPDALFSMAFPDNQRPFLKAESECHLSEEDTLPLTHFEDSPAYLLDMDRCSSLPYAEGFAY

Take TATGGT: the binding signal with FLI1 is 1.38 fold enrichment (6-mer frequency, TF over GST control); with ELK1, 1.3 fold enrichment (6-mer frequency, TF over GST control); with GABPA, 1.32 fold enrichment (6-mer frequency, TF over GST control); in the assay with ERG it was 1.22 fold enrichment (6-mer frequency, TF over GST control); with ELF1, 1.37 fold enrichment (6-mer frequency, TF over GST control); with EHF it was 1.39 fold enrichment (6-mer frequency, TF over GST control). Moreover, the binding signal with SPI1 was 1.28 fold enrichment (6-mer frequency, TF over GST control); in the assay with SPIB, 1.3 fold enrichment (6-mer frequency, TF over GST control); with ELK3, 1.17 fold enrichment (6-mer frequency, TF over GST control); with FEV, 1.24 fold enrichment (6-mer frequency, TF over GST control); with ETV5 it was 1.38 fold enrichment (6-mer frequency, TF over GST control); with HSF1, 1.16 fold enrichment (6-mer frequency, TF over GST control). The binding signal is 1.49 fold enrichment (6-mer frequency, TF over GST control) in the assay with SPIC; 1.34 fold enrichment (6-mer frequency, TF over GST control) with ELF4; 1.44 fold enrichment (6-mer frequency, TF over GST control) with ELK4; 1 fold enrichment (6-mer frequency, TF over GST control) in the assay with ETV2; 1.5 fold enrichment (6-mer frequency, TF over GST control) with ELF3; 1.29 fold enrichment (6-mer frequency, TF over GST control) with CRX. In addition, the binding signal in the assay with ETV1 is 1.27 fold enrichment (6-mer frequency, TF over GST control).
